Compounds with a hit are over-represented: about 21% of the library has one in this group of screens.
NS1 inh: blocks influenza NS1 protein function. actives 0.4% (n = 270,000). Potency, µM (top dose mostly 46.1 µM), for inactives: at the highest dose activity, positive = more growth; calls by dose curve; note: potency is the fitted concentration of half-maximal effect; actives are rising curves; nearly all actives have a fitted effect of over 50% in size
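Read-out: OD600 growth recovery of NS1-expressing budding yeast. Cells grown overnight at 30C in -URA glucose medium, washed, resuspended and diluted 1:100 in 2% galactose assay medium, pH 6.0. Same strain lacking NS1 served as positive control.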
Pf growth 96h: P. falciparum growth inhibition at 96 hours. P. falciparum luciferase reporter growth, 96 h. Potency, µM (doses to about 28.7 µM), without a hit: top-dose activity change, negative = inhibition, actives largely listed as inhibitors. actives 6.9% (n = 320,000). AID 504834; note: potency is the fitted concentration of half-maximal effect; % is set by controls: 0 for no effect and ±100 for the full control effect
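96 h incubation, 37 C, 5% CO2, of luciferase-reporter P. falciparum-infected RBCs (2% hematocrit, 0.05% parasitemia final) with test compounds; endpoint luminescence.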
CHX counter: counter-screen hit for Shiga toxin inhibitors, cycloheximide. cell reporter, cycloheximide protein synthesis inhibition counterscreen. max response, %. actives 12% (n = 300,000); in the data active = max response mostly above about 13%, no sharp cut-off; inactive = mostly below about 14%; note: read at 38.3 µM for the half of the compounds with a filed dose; 0% is about no effect
Shiga toxin inh: inhibitors of Shiga toxin in Vero cells. inhibition, % at 38.7 µM. AID 2315. Vero cells, Shiga toxin protein synthesis inhibition reporter. actives 9.2% (n = 290,000); in the data active = inhibition mostly above about 28%, no sharp cut-off; inactive = mostly below about 43%; note: 0% is about no effect
Pf growth 48h: P. falciparum growth inhibition at 48 hours (one generation); actives 5.9% (n = 310,000); AID 504832; Potency, µM (titrated, usually from 28.7 µM), inactives show at the highest dose activity change, negative = inhibition, actives largely listed as inhibitors; P. falciparum luciferase growth in erythrocytes, 48 h; note: potency is the fitted concentration of half-maximal effect; % is set by controls: 0 for no effect and ±100 for the full control effect
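Luminescence readout; reporter = integrated firefly luciferase in P. falciparum. RBC culture at 2% hematocrit, 0.1% parasitemia final, 37 C/5% CO2; decreased signal taken as growth inhibition.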
The depositor's hits bear a star. Unless noted, calls come from the whole dose curve; as a rule, active = well fitted inhibition curve with a large enough effect; inconclusive = small, poorly fitted or top-dose-only effect, or another doubt; inactive = no such curve, though single readings can be large or run the other way.

Results for O=C(CCS(=O)(=O)c1ccc(Cl)cc1)Nc1nc(-c2ccncc2)cs1 ?
NS1 inh: 10%; Pf growth 96h: 18%; CHX counter: -5; Shiga toxin inh: -4; Pf growth 48h: -5%

What do the screens show for `C=CCOC(=O)C1=C[C@@H](c2ccc3c(c2)OCO3)C[C@@H](OCc2ccc(CO)cc2)O1`?
NS1 inh: -6%; Pf growth 96h: inconclusive; CHX counter: 19*; Shiga toxin inh: 82*; Pf growth 48h: inconclusive

Results for Cc1nc(NC(=O)CN2CCC(O)(c3ccc(F)cc3)CC2)sc1C ?
NS1 inh: inconclusive; Pf growth 96h: -20%; CHX counter: 17*; Shiga toxin inh: 47*; Pf growth 48h: -24%

How did CC1(C)C(c2ccccc2)=NC(c2ccc(Br)cc2)N1O (stereo unspecified) do in these assays?
NS1 inh: -4%; Pf growth 96h: inconclusive; CHX counter: 1; Shiga toxin inh: 15; Pf growth 48h: 15%

How did COc1ccc(CN(C)CC(=O)N(C)CC(=O)Nc2ccccc2Br)cc1F do in these assays?
Pf growth 96h: -16%; Pf growth 48h: inconclusive

What do the screens show for `COc1ccc(CNC(=O)[C@@H]2CCCN2C(=O)[C@@H]2Cc3ccccc3CN2C(=O)OC(C)(C)C)cc1`?
NS1 inh: 5%; Pf growth 96h: inconclusive; CHX counter: 2; Shiga toxin inh: 10; Pf growth 48h: inconclusive

What do the screens show for `Cc1ccc(C(C(=O)NC2CCCC2)N(Cc2ccc3c(c2)OCO3)C(=O)c2snc(C(N)=O)c2N)cc1` (stereo unspecified)?
NS1 inh: 6%; Pf growth 96h: 8.3µM*; CHX counter: 5; Shiga toxin inh: -2; Pf growth 48h: 7.4µM*

Results for CCn1c(N2CCN(Cc3ccc([N+](=O)[O-])cc3)CC2)nc2ccccc21 ?
NS1 inh: -48%; Pf growth 96h: 13µM*; CHX counter: -3; Shiga toxin inh: 2; Pf growth 48h: inconclusive

Results for O=C(O)C1C2CCC(C2)C1C(=O)Nc1nc2ccccc2s1 (stereo unspecified) ?
NS1 inh: 2%; Pf growth 96h: inconclusive; CHX counter: 8; Shiga toxin inh: 14; Pf growth 48h: 4%

How did COC(=O)Cn1c(=N)n(CCN2CCCCC2)c2ccccc21 do in these assays?
NS1 inh: -7%; Pf growth 96h: 12%; CHX counter: -4; Shiga toxin inh: -10; Pf growth 48h: 9%

How did Cc1cccc(NC(=S)N2CCC(C(N)=O)(N3CCCCC3)CC2)c1C do in these assays?
Pf growth 96h: 19%; CHX counter: -3; Shiga toxin inh: -27; Pf growth 48h: 5%

Results for Cc1ccc(NC(=O)COC(=O)Cc2csc(-c3cccc(F)c3)n2)cc1C ?
NS1 inh: 15%; Pf growth 96h: 23%; CHX counter: 1; Shiga toxin inh: 12; Pf growth 48h: -3%

What do the screens show for `Oc1ccc(N=Nc2ccc3c(c2)OCCO3)c(O)c1`?
NS1 inh: 4%; Pf growth 96h: 152%; CHX counter: 22*; Shiga toxin inh: 25; Pf growth 48h: 130%

Results for CC1(C)Cc2c(sc(NC(=O)c3ccco3)c2C#N)CO1 ?
NS1 inh: -47%; CHX counter: 28*; Shiga toxin inh: 22; Pf growth 48h: 223%

Results for [O-][n+]1ccccc1SC/C=C/c1ccccc1 ?
Pf growth 96h: inconclusive; CHX counter: 25*; Shiga toxin inh: 96*; Pf growth 48h: 68%

How did Cc1ccc(O)c(NS(=O)(=O)c2cccc3nsnc23)c1 do in these assays?
NS1 inh: -3%; Pf growth 96h: 24%; CHX counter: 14*; Shiga toxin inh: -4; Pf growth 48h: 28%

Results for O=C(Nc1cccc(-c2nc3cccnc3s2)c1)C1c2ccccc2Oc2ccccc21 ?
NS1 inh: inconclusive; Pf growth 96h: -20%; CHX counter: -2; Shiga toxin inh: 30; Pf growth 48h: -17%

Results for COCCN=c1scc(-c2ccco2)n1/N=C/c1ccc(O)c(O)c1O ?
NS1 inh: 3%; Pf growth 96h: inconclusive; CHX counter: 11; Shiga toxin inh: 54; Pf growth 48h: inconclusive

Results for COC(=O)C1CCN(C(=O)COC(=O)COc2ccc(C#N)cc2)CC1 ?
NS1 inh: -1%; Pf growth 96h: -10%; CHX counter: -1; Shiga toxin inh: -10; Pf growth 48h: 4%

Bioassay records from PubChem.
